# Source: PubChem BioAssay (NCATS)
# Records with an inconclusive call do not appear. A call without a number means that no potency is given here. Calls of active or inactive are those of the source. Calls follow the shape of the dose curve; as a rule, active = well fitted curve in the direction sought with a large enough effect; inconclusive = small, poorly fitted or top-dose-only effect, or another doubt; inactive = no such curve, though single readings can be large; an effect the other way counts as inactive or inconclusive.
# Columns and labels:
# [1] = qHTS of pediatric cancer cell lines to identify multiple opportunities for drug repurposing: Primary screen for OHS-50 cells (AID 1347103); also: nearly all actives have a fitted effect of over 40% in size; also: potency is read from the fitted curve at half-maximal effect
# Summary of the method: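 Cells (500-1,000/well) rested 5 h, then received compounds for 48 h; metabolically active cells were measured by CellTiter-Glo luminescence. Final concentrations spanned up to 46 µM (MIPE, 11-point) or 0.59 nM-46 µM (NPC, 8-point) in primary screens, 11-point in follow-ups.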
# [2] = qHTS of pediatric cancer cell lines to identify multiple opportunities for drug repurposing: Primary screen for control Hh wild type fibroblast cells (AID 1347106);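 also: series mostly up to about 46 µM; a drop in luminescence marks cytotoxicity and a rise apparent proliferation; nearly all actives have a fitted effect of over 55% in size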
# Summary of the method: (§1)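 Viability after 48 h compound treatment at 37C, 500-1,000 cells/well, read as ATP luminescence with CellTiter-Glo. Primary screens used 11-point (MIPE, 0.78 nM-46 µM) or 8-point (NPC, 0.59 nM-46 µM) final concentrations; follow-up screens used 11-point dilutions.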
# [3] = qHTS of pediatric cancer cell lines to identify multiple opportunities for drug repurposing: Primary screen for Rh41 cells (AID 1347108); also: nearly all actives have a fitted effect of over 70% in size; also: potency is read from the fitted curve at half-maximal effect
# Summary of the method: (§2)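 Following a 5-hour attachment period, cells at 500-1,000/well received compounds and were cultured for 48 hours. CellTiter-Glo was added and luminescence read to estimate viable, metabolically active cells.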
# [4] = qHTS of pediatric cancer cell lines to identify multiple opportunities for drug repurposing: Primary screen for MG 63 (6-TG R) cells (AID 1347105); also: nearly all actives have a fitted effect of over 50% in size; also: potency is read from the fitted curve at half-maximal effect
# Summary of the method: as §2
# [5] = qHTS of pediatric cancer cell lines to identify multiple opportunities for drug repurposing: Primary screen for Rh30 cells (AID 1347107); also: nearly all actives have a fitted effect of over 75% in size; also: potency is read from the fitted curve at half-maximal effect
# Summary of the method: as §1
# [6] = qHTS of pediatric cancer cell lines to identify multiple opportunities for drug repurposing: Confirmatory screen for NB1643 cells (AID 1347109); also: nearly all actives have a fitted effect of over 45% in size
# Summary of the method: as §1
# [7] = qHTS of pediatric cancer cell lines to identify multiple opportunities for drug repurposing: Confirmatory screen for LAN-5 cells (AID 1347113); also: nearly all actives have a fitted effect of over 65% in size
# Summary of the method: as §1
# [8] = qHTS of pediatric cancer cell lines to identify multiple opportunities for drug repurposing: Confirmatory screen for SJ-GBM2 cells (AID 1347116); also: nearly all actives have a fitted effect of over 60% in size
# Summary of the method: (§3)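 Viability measured as metabolically active cells via CellTiter-Glo luminescence following 48 hours of compound exposure, 11-point dilutions in confirmatory testing. 500-1,000 cells/well plated 5 hours before dosing; controls were DMSO and 2.3 µM bortezomib.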
# [9] = qHTS of pediatric cancer cell lines to identify multiple opportunities for drug repurposing: Confirmatory screen for control Hh wild type fibroblast cells (AID 1347121); also: nearly all actives have a fitted effect of over 70% in size
# Summary of the method: as §1
# [10] = qHTS of pediatric cancer cell lines to identify multiple opportunities for drug repurposing: Confirmatory screen for RD cells (AID 1347124);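 also: cells exposed to compound for 48 h before viability readout; nearly all actives have a fitted effect of over 65% in size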
# Summary of the method: as §1
# [11] = qHTS of pediatric cancer cell lines to identify multiple opportunities for drug repurposing: Confirmatory screen for BT-12 cells (AID 1347112); also: nearly all actives have a fitted effect of over 55% in size
# Summary of the method: as §1
# [12] = qHTS of pediatric cancer cell lines to identify multiple opportunities for drug repurposing: Confirmatory screen for DAOY cells (AID 1347114); also: nearly all actives have a fitted effect of over 65% in size
# Summary of the method: as §3
# [13] = qHTS of pediatric cancer cell lines to identify multiple opportunities for drug repurposing: Confirmatory screen for NB-EBc1 cells (AID 1347115); also: nearly all actives have a fitted effect of over 45% in size
# Summary of the method: as §1
# [14] = qHTS of pediatric cancer cell lines to identify multiple opportunities for drug repurposing: Confirmatory screen for MG 63 (6-TG R) cells (AID 1347119); also: nearly all actives have a fitted effect of over 55% in size; also: potency is read from the fitted curve at half-maximal effect
# Summary of the method: as §1
# [15] = qHTS of pediatric cancer cell lines to identify multiple opportunities for drug repurposing: Primary screen for RD cells (AID 1347104); also: nearly all actives have a fitted effect of over 55% in size
# Summary of the method: as §2
# [16] = qHTS of pediatric cancer cell lines to identify multiple opportunities for drug repurposing: Confirmatory screen for BT-37 cells (AID 1347117); also: nearly all actives have a fitted effect of over 55% in size
# Summary of the method: as §1
# [17] = qHTS of pediatric cancer cell lines to identify multiple opportunities for drug repurposing: Confirmatory screen for Rh41 cells (AID 1347123);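 also: 48 h compound exposure; nearly all actives have a fitted effect of over 60% in size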; also: potency is read from the fitted curve at half-maximal effect
# Summary of the method: as §1
# [18] = qHTS of pediatric cancer cell lines to identify multiple opportunities for drug repurposing: Confirmatory screen for SK-N-MC cells (AID 1347111);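 also: potency is read from the fitted curve at half-maximal effect; cells exposed to compound for 48 h before the readout; nearly all actives have a fitted effect of over 70% in size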
# Summary of the method: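 SK-N-MC cells at 500-1,000 cells/well in growth media were pre-incubated 5 h, then exposed to compounds at 11-point dilutions for 48 h at 37 degrees C, 5% CO2. Viability was read as CellTiter-Glo luminescence.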
# [19] = qHTS of pediatric cancer cell lines to identify multiple opportunities for drug repurposing: Confirmatory screen for TC32 cells (AID 1347118); also: potency is read from the fitted curve at half-maximal effect; nearly all actives have a fitted effect of over 65% in size
# Summary of the method: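 qHTS, TC32, 48 h drug treatment, CellTiter-Glo luminescence as a proxy for metabolically active cells; primary top concentration 46 µM (MIPE 11-pt, NPC 8-pt); confirmatory 11-pt.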
smiles,measurement,setting,value
COc1cc(Nc2ncc(F)c(Nc3ccc4c(n3)NC(=O)C(C)(C)O4)n2)cc(OC)c1OC,Potency,[1],0.544 µM (active)
same,Potency,[2],inactive
same,Potency,[3],2.35 µM (active)
CON=C(C(=O)N[C@@H]1C(=O)N2C(C(=O)OCOC(=O)C(C)(C)C)=C(C=Cc3scnc3C)CS[C@H]12)c1csc(N)n1,Potency,[1],inactive
same,Potency,[4],inactive
same,Potency,[5],inactive
same,Potency,[3],inactive
O=C(Nc1cccc(Br)c1)c1cccc(S(=O)(=O)N2CCCCCC2)c1,Potency,[1],19.3 µM (active)
same,Potency,[6],inactive
same,Potency,[7],inactive
same,Potency,[8],inactive
same,Potency,[9],inactive
same,Potency,[10],inactive
CC(C)C(=O)Nc1ncc(-c2cc(C(F)F)nn2-c2c(Cl)cccc2Cl)s1,Potency,[1],27.3 µM (active)
same,Potency,[5],inactive
O=C1NC(=O)C(=Cc2ccc3nccnc3c2)S1,Potency,[1],4.21 µM (active)
same,Potency,[4],5.12 µM (active)
same,Potency,[3],inactive
CC(C)(C(=O)NCC(F)(F)C(F)(F)F)C(=O)N[C@@H]1C(=O)Nc2ccccc2-c2ccccc21,Potency,[1],1.53 µM (active)
same,Potency,[4],inactive
same,Potency,[2],inactive
same,Potency,[6],inactive
same,Potency,[11],inactive
same,Potency,[7],inactive
same,Potency,[12],inactive
same,Potency,[13],inactive
same,Potency,[8],inactive
same,Potency,[14],inactive
same,Potency,[9],inactive
same,Potency,[10],inactive
C[C@H](NC(=O)C(=O)Nc1ccccc1C(C)(C)C)C(=O)N[C@@H](CC(=O)O)C(=O)COc1c(F)c(F)cc(F)c1F,Potency,[1],inactive
same,Potency,[4],14.8 µM (active)
same,Potency,[5],inactive
CC(=O)CCCCn1c(=O)c2c(ncn2C)n(C)c1=O,Potency,[1],inactive
same,Potency,[4],inactive
same,Potency,[5],inactive
same,Potency,[3],inactive
CCN(CC)CCNC(=O)c1ccc(N)cc1,Potency,[1],inactive
same,Potency,[4],inactive
same,Potency,[5],inactive
same,Potency,[3],inactive
COCCOc1nc(-c2ccc(Cl)c(Cl)c2)n(-c2ccc(NC(=O)CCl)cc2)n1,Potency,[1],6.11 µM (active)
same,Potency,[2],inactive
CCn1c(C(=O)N(C2CC2)C2CC2)cc2c3c(ncn3C)c(Nc3cc(C)n(C)n3)nc21,Potency,[15],inactive
same,Potency,[4],inactive
same,Potency,[2],inactive
CC(C)NCC(O)COc1cccc2[nH]ccc12 (stereo not drawn),Potency,[1],inactive
same,Potency,[4],inactive
same,Potency,[5],inactive
same,Potency,[3],inactive
c1cc(-c2sc(-c3ccncc3)c(-c3ccncc3)c2-c2ccncc2)ccn1,Potency,[1],inactive
same,Potency,[4],inactive
same,Potency,[5],inactive
same,Potency,[3],inactive
CO[C@H]1C[C@@H]2CC[C@@H](C)[C@@](O)(O2)C(=O)C(=O)N2CCCC[C@@H]2C(=O)O[C@H]([C@H](C)C[C@@H]2CC[C@H](OCCO)[C@H](OC)C2)CC(=O)[C@H](C)C=C(C)[C@@H](O)[C@@H](OC)C(=O)[C@H](C)C[C@H](C)C=CC=CC=C1C,Potency,[1],6.11 µM (active)
same,Potency,[4],inactive
same,Potency,[5],inactive
same,Potency,[3],1.18 µM (active)
same,Potency,[11],inactive
same,Potency,[13],inactive
same,Potency,[8],inactive
same,Potency,[9],inactive
same,Potency,[10],inactive
NC(=O)c1cnc(-c2ccc(C3(N)CCC3)cc2)c(-c2ccccc2)c1,Potency,[1],2.73 µM (active)
same,Potency,[2],inactive
same,Potency,[5],inactive
COc1ccc2c(Oc3ccc(NC(=O)c4c(C)n(CC(C)(C)O)n(-c5ccccc5)c4=O)cc3F)ccnc2c1,Potency,[1],21.7 µM (active)
same,Potency,[2],inactive
same,Potency,[6],inactive
same,Potency,[11],inactive
same,Potency,[7],inactive
same,Potency,[16],inactive
same,Potency,[9],inactive
same,Potency,[17],23.3 µM (active)
same,Potency,[10],inactive
O=c1cc(-c2ccc(O)cc2)oc2cc(O)cc(O)c12,Potency,[1],3.06 µM (active)
same,Potency,[4],18.7 µM (active)
same,Potency,[2],inactive
same,Potency,[7],inactive
same,Potency,[12],inactive
same,Potency,[8],inactive
same,Potency,[9],inactive
same,Potency,[17],inactive
same,Potency,[10],inactive
CN(C)CCC=C1c2ccccc2COc2ccc(CC(=O)O)cc21,Potency,[1],inactive
same,Potency,[3],inactive
CO[C@H]1C(=O)[C@]2(C)[C@@H](OC)C[C@H]3OC[C@@]3(OC(C)=O)[C@H]2[C@H](OC(=O)c2ccccc2)[C@]2(O)C[C@H](OC(=O)[C@H](O)[C@@H](NC(=O)OC(C)(C)C)c3ccccc3)C(C)=C1C2(C)C,Potency,[1],0.685 µM (active)
same,Potency,[2],inactive
same,Potency,[5],inactive
same,Potency,[3],0.001 µM (active)
same,Potency,[18],0.0033 µM (active)
same,Potency,[7],inactive
same,Potency,[13],inactive
same,Potency,[8],inactive
same,Potency,[19],0.0033 µM (active)
same,Potency,[14],0.0083 µM (active)
same,Potency,[9],inactive
same,Potency,[17],0.0165 µM (active)
Nc1nc(F)nc2c1ncn2[C@@H]1O[C@H](COP(=O)(O)O)[C@@H](O)[C@H]1O,Potency,[1],0.485 µM (active)
same,Potency,[4],0.469 µM (active)
same,Potency,[3],inactive
O=c1cc(CN2CCOCC2)occ1OCCCCCSc1ccnc2cc(C(F)(F)F)ccc12,Potency,[1],15.3 µM (active)
same,Potency,[4],inactive
same,Potency,[5],inactive
CNC(=O)c1ccccc1Sc1ccc2c(C=Cc3ccccn3)n[nH]c2c1,Potency,[1],21.7 µM (active)
same,Potency,[2],inactive
COc1cc(NC(=O)c2ccc(-c3ccc(Cl)cc3)o2)cc(OC)c1,Potency,[1],inactive
same,Potency,[4],7.43 µM (active)
same,Potency,[5],7.43 µM (active)
same,Potency,[3],7.43 µM (active)
CCC(=O)NC[C@H](Cc1ccc(OCCc2nc(-c3ccccc3)oc2C)cc1)NC(C)=CC(=O)c1ccc(C(F)(F)F)cc1,Potency,[1],12.2 µM (active)
same,Potency,[2],inactive
CN[C@@H](C)C(=O)N[C@H]1CN(C(=O)CC(C)C)CC[C@H]2CC[C@@H](C(=O)NC(c3ccccc3)c3ccccc3)N2C1=O,Potency,[1],0.243 µM (active)
same,Potency,[5],inactive
same,Potency,[6],inactive
same,Potency,[18],7.37 µM (active)
same,Potency,[11],inactive
same,Potency,[7],inactive
same,Potency,[13],inactive
same,Potency,[8],inactive
same,Potency,[19],8.27 µM (active)
same,Potency,[14],inactive
same,Potency,[9],inactive
same,Potency,[10],inactive
Cc1ccn(-c2ccc(-c3ncco3)cc2)c(=O)c1-c1ccc2nc(N)ncc2c1,Potency,[1],2.73 µM (active)
same,Potency,[2],inactive
same,Potency,[5],inactive
same,Potency,[3],inactive
